Inconclusive results are not listed. Calls of active or inactive are those of the source. Unless noted, calls follow the shape of the full dose curve.

A short description of assay [1]: Nuclear factor erythroid 2-related factor 2/antioxidant responsive element (Nrf2/ARE) small molecule agonists: qHTS cell viability counter screen in human keratinocytes (AID 1919968; active = well fitted curve in the direction sought with a large enough effect in the repeat runs; an effect the other way counts as inactive or inconclusive; also: nearly all actives have a fitted effect of over 55% in size). In a few lines:
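HaCaT ARE reporter line, 1,500 cells/well; 5 h settle, 37 C/5% CO2; cpd in DMSO pinned; 23 h exposure; CellTiter-Fluor, 1 h; fluorescence.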
In general terms: Quantitative high-throughput screening tests each substance at several concentrations.

Assay [2] is described as follows: Nuclear factor erythroid 2-related factor 2/antioxidant responsive element (Nrf2/ARE) small molecule agonists: luciferase reporter gene qHTS assay in human keratinocytes (AID 1919969). Also: nearly all actives have a fitted effect of over 35% in size. Also: potency is read from the fitted curve at half-maximal effect.
Assay [3] has as its target Gonadotropin-releasing hormone receptor (Homo sapiens) (UniProt P30968). In words: Human gonadotropin-releasing hormone receptor (GnRHR) small molecule agonists, calcium flux assay in GnRHR-HEK293 cells (AID 1920063). Also: nearly all actives have a fitted effect of over 35% in size. The procedure, abridged:
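GnRHR-HEK293, 1500 cells/well, 18 h 37 C/5% CO2; Ca dye 1 h 37 C; cpd pinned (DMSO), agonist mode; kinetic FL 480/540, 3 min, 1 s reads; 15 conc, n=3.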
(Calcium assays in cells follow changes in intracellular calcium, usually with a dye or a luminescent sensor.)

For assay [4], the target named is KiSS-1 receptor (Homo sapiens) (UniProt Q969F8). In words: Human kisspeptin (KISS1R) small molecule agonists, calcium flux assay in KISS1R-HEK293 cells (AID 1920064; active = well fitted curve in the direction sought with a large enough effect in the repeat runs; an effect the other way counts as inactive or inconclusive). The procedure, abridged: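 Stable human KISS1R HEK293 line; 18 h plating, 37 C/5% CO2; calcium dye 1 h 37 C; compound pin transfer; kinetic fluorescence Ex/Em 480/540, 3 min.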
A short description of assay [5]: G protein-coupled receptor (GPCR) small molecule agonists, calcium flux assay: HEK293 wild type cell line counter screen (AID 1920065). In a few lines: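 Kinetic fluorescence at Ex/Em 480/540, recorded every second over 3 min, served as the read-out after compound addition. Each compound was tested at 15 concentrations in triplicate on cells pre-loaded with calcium dye for 1 h.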

The nature of assay [6]: p53 small molecule agonists, cell-based qHTS assay with human liver microsomes (AID 1963577).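 Also: p53 response element beta-lactamase reporter cells with liver microsomes plus NADPH.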 The procedure, abridged: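 With metabolic activation: human liver microsomes (0.5 mg/mL final) plus NADPH (0.5 mg/mL final) added alongside compounds to p53RE-bla cells; 16 h 37 C exposure; beta-lactamase read by LiveBLAzer fluorescence.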
A short description of assay [7]: p53 small molecule agonists, cell-based qHTS assay with rat liver microsomes (AID 1963578). In a few lines: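 Metabolic activation by rat liver microsomes and NADPH, each 0.5 mg/mL final, added right after compounds to p53RE-bla reporter cells (4,000/well, plated 5 h earlier). 16 h at 37 C, then LiveBLAzer substrate for 2 h at room temperature in the dark; fluorescence read-out.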

Assay [8] is described as follows: p53 small molecule agonists, cell-based qHTS assay with human liver microsomes: qHTS cell viability counter screen (AID 1963579). Also: nearly all actives have a fitted effect of over 45% in size. In a few lines: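 Metabolic activation used human liver microsomes and NADPH, both 0.5 mg/mL final, over 16 hours at 37 C on p53RE-bla cells (4,000/well). Cytotoxicity measured by CellTiter-Glo luminescence, 30 min at room temperature.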

Assay [9] can be described thus: p53 small molecule agonists, cell-based qHTS assay with rat liver microsomes: qHTS cell viability counter screen (AID 1963580). Also: nearly all actives have a fitted effect of over 45% in size. The procedure, abridged: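 Intracellular ATP, by CellTiter-Glo luminescence, defines viability. HCT-116 p53RE-bla cells, 4,000 per well, were compound-treated in the presence of rat liver microsomes and NADPH for 16 h at 37 C.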
The nature of assay [10]: p53 small molecule agonists, cell-based qHTS assay: qHTS cell viability counter screen (AID 1963581). Also: nearly all actives have a fitted effect of over 45% in size. The procedure, abridged:
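HCT-116 p53RE-bla cells, 4,000/well, plated 5 h before compound pin transfer; 16 h at 37 C; bla substrate 2 h RT; then CellTiter-Glo, 30 min RT, luminescence.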

Assay [11] can be described thus: p53 small molecule agonists, cell-based qHTS assay (AID 1963582; active = well fitted activation curve with a large enough effect in the signal ratio in the repeat runs, not every such curve was filed as active; the % refers to the signal ratio). The procedure, abridged:
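Reporter line: p53RE-bla. Pre-incubation 5 h, 37 C, 5% CO2; compound (DMSO, pin tool) 16 h, 37 C; B/G FRET substrate 2 h RT; fluorescence intensity read.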

In assay [12] the target is 5-hydroxytryptamine receptor 2A (Homo sapiens) (UniProt P28223). Kind of assay: 5-hydroxytryptamine receptor 2A (HTR2A) small molecule antagonists, cell-based qHTS assay (AID 1963586). Also: nearly all actives have a fitted effect of over 45% in size. In a few lines: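 Antagonist-mode intracellular calcium assay: DOI (4 nM) added after 5 min compound pre-incubation at room temperature to dye-loaded HTR2A-CHO cells. Fluorescence followed for 3 min, sampled every second.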

Assay [13] shares this target. Kind of assay: 5-hydroxytryptamine receptor 2A (HTR2A) small molecule agonists, cell-based qHTS assay (AID 1963587). Also: nearly all actives have a fitted effect of over 30% in size. The procedure, abridged: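 Kinetic calcium-flux fluorescence (2 min, 1 sec intervals) after compound addition in agonist mode. HTR2A-CHO cells were cultured 18 h, then dye-loaded 1 h at 37 C.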
The target of assay [14] is Muscarinic acetylcholine receptor M1 (Homo sapiens) (UniProt P11229). In words: Cholinergic receptor muscarinic 1 (CHRM1) small molecule antagonists, cell-based qHTS assay (AID 1963588). Also: nearly all actives have a fitted effect of over 40% in size. In a few lines: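 CHRM1-CHO calcium-flux assay, antagonist mode. Cells were seeded 18 h, dye-loaded 1 h at 37 C and given compound for 5 min at RT, then acetylcholine was added at 50nM. FDSS fluorescence was read 3 min; 15 concentrations, three runs.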

The target is the same in assay [15]. In words: Cholinergic receptor muscarinic 1 (CHRM1) small molecule agonists, cell-based qHTS assay (AID 1963589). Also: nearly all actives have a fitted effect of over 35% in size. In a few lines: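 Human M1 in stable CHO line; 18 h plating, 1 h dye load 37 C; cpd added (agonist mode); Ca2+ fluorescence kinetic read, 1 s intervals; 15 conc, 3 runs.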
The nature of assay [16]: cAMP Responsive Elements (CRE) small molecule agonists, cell-based qHTS assay (AID 1963590). The procedure, abridged:
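HEK 293T CRE-bla, 2,000 cells/well, 18 h preincubation 37 C/5% CO2; cpds (DMSO) pinned, 3 h; LiveBLAzer B/G FRET substrate, 2 h RT.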

Assay [17] is described as follows: cAMP Responsive Elements (CRE) small molecule antagonists, cell-based qHTS assay (AID 1963591; active = well fitted inhibition curve with a large enough effect in the signal ratio in the repeat runs, not every such curve was filed as active; the % refers to the signal ratio). The procedure, abridged: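 Beta-lactamase reporter read by FRET substrate (LiveBLAzer B/G) after 2 h at room temperature. CRE-bla HEK293T cells had received compound plus 0.25 uM (final) NKH477 for 3 h at 37 °C.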
Assay [18] addresses Beta-2 adrenergic receptor (Homo sapiens) (UniProt P07550). Kind of assay: Adrenergic beta2 receptor (ADRB2) small molecule antagonists, cell-based qHTS assay (AID 1963592). Also: series mostly up to about 92 µM; nearly all actives have a fitted effect of over 50% in size. In a few lines: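 Cells (CHO, stable ADRB2 overexpression) incubated 18-20hr at 37C; compounds added from DMSO; agonist mix (1nM isoproterenol, 100uM IBMX, 25uM Ro-20-1724) added; 0.5hr RT; d2-cAMP and anti-cAMP-cryptate added; 1hr RT; 665/615 nm read.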

The target in assay [19] is D(2) dopamine receptor (Homo sapiens) (UniProt P14416). Kind of assay: Dopamine D2 receptor (DRD2) small molecule agonists, cell-based qHTS assay (AID 1963594). Also: nearly all actives have a fitted effect of over 35% in size. In a few lines:
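cAMP accumulation in DRD2-HEK293 cells measured by HTRF after 1 h detection; compounds added 10 min before NKH477 (200nM […]) forskolin-analogue stimulation, 30 min at room temperature, with Ro20-1724 present at 0.1 mM final.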

Assay [20] has the same target. Kind of assay: Dopamine D2 receptor (DRD2) small molecule antagonists, cell-based qHTS assay (AID 1963595; active = well fitted inhibition curve with a large enough effect in the signal ratio in the repeat runs, with a control signal flat; the % refers to the signal ratio). In a few lines: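 Readout: HTRF cAMP, cAMP-d2 competing with cellular cAMP for anti-cAMP cryptate, read after 1 h. Cells: DRD2-HEK293. Conditions: 0.1 mM Ro20-1724, 12 nM quinpirole, 200 nM NKH477, 30 min RT.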

Chain of KiSS-1 receptor (Homo sapiens) (Q969F8 whole entry, looked up): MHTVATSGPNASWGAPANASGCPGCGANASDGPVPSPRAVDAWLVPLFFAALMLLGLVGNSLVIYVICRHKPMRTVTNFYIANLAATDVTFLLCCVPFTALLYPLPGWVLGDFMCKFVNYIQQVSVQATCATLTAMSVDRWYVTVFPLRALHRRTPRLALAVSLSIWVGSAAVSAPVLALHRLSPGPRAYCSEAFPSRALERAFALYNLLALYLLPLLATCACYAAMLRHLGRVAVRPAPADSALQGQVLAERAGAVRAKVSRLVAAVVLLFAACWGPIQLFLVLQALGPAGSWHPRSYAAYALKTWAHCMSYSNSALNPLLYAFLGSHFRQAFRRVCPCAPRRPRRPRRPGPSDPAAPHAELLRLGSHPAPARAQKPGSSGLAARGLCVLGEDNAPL
Chain of 5-hydroxytryptamine receptor 2A (Homo sapiens) (P28223 whole entry, looked up): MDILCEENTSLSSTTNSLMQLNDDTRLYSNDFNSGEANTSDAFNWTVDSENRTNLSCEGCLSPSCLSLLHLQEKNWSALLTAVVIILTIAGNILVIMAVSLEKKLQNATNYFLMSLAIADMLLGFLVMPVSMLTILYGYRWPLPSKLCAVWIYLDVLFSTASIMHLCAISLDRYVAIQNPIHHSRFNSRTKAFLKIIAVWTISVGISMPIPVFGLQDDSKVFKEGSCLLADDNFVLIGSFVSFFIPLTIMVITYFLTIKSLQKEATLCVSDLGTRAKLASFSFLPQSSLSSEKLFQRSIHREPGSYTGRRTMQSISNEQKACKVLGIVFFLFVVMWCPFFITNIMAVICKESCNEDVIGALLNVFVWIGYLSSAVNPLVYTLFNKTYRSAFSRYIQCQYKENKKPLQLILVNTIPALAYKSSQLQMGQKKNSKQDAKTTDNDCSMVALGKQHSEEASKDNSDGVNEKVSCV
Chain of Muscarinic acetylcholine receptor M1 (Homo sapiens) (P11229 whole entry, looked up): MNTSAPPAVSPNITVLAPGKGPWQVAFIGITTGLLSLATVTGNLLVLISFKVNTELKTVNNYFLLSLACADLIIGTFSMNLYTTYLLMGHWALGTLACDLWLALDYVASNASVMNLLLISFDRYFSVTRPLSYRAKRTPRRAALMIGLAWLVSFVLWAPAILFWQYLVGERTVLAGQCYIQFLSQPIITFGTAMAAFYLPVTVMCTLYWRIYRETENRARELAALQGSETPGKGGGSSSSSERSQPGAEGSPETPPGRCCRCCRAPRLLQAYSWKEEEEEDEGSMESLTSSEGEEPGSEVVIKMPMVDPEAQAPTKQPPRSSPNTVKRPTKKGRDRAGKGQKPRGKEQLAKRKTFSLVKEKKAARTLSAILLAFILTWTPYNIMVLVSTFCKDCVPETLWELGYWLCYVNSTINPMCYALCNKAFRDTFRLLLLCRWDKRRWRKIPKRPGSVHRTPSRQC
Chain of Gonadotropin-releasing hormone receptor (Homo sapiens) (P30968 whole entry, looked up): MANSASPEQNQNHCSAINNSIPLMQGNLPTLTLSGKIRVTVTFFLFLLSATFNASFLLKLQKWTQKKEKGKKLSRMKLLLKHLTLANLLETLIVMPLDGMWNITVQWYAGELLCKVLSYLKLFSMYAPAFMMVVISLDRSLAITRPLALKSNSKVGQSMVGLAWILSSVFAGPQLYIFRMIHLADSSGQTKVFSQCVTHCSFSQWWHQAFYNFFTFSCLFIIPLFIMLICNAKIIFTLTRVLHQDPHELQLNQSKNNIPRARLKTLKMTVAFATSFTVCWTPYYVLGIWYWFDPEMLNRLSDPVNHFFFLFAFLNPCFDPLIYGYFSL
Chain of D(2) dopamine receptor (Homo sapiens) (P14416 whole entry, looked up): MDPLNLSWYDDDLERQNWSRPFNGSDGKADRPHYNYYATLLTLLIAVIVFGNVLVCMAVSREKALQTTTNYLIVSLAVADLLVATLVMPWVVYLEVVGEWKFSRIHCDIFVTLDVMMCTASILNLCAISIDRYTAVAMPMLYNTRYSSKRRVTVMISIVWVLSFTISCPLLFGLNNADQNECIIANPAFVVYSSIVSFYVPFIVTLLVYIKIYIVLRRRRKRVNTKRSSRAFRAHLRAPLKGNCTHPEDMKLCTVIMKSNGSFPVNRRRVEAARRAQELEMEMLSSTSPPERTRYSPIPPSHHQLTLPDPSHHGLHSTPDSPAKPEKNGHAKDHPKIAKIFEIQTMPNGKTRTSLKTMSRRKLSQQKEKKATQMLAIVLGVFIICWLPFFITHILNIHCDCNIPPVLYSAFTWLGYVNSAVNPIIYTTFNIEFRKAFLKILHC
Chain of Beta-2 adrenergic receptor (Homo sapiens) (P07550 whole entry, looked up): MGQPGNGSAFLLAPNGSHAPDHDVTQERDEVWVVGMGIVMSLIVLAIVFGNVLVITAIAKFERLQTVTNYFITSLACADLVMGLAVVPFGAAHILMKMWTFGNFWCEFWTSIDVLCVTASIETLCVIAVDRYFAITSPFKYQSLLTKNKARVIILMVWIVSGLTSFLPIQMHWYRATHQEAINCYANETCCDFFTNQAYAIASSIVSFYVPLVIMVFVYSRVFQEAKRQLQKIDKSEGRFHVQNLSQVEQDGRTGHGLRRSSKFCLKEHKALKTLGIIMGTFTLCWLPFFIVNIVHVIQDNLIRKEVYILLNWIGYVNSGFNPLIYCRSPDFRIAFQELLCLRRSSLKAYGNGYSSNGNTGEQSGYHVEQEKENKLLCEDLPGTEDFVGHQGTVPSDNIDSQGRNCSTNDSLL

Consider `C1CN2CCC1CC2`, for which the Potency entry in assay [1], in assay [2], in assay [3], in assay [4], in assay [5] and in assay [6] was “inactive” in each case. The Potency result in [7], in assay [8], in assay [9], in assay [10], in assay [11] and in assay [12] was “inactive” each time. The Potency result in [13], in assay [14], in [15], in [16], in assay [17] and in [18] was “inactive” throughout. In addition, the Potency entry in assay [19] and in assay [20] was “inactive” in each case.
As for `O=P(Cl)(Cl)Cl`, the Potency result in assay [1], in assay [2], in assay [3], in assay [4], in assay [5] and in [6] was “inactive” in each case. The Potency entry in [7], in assay [8], in assay [9], in assay [10], in assay [11] and in assay [12] was “inactive” in each case. Besides, the Potency result in [13], in assay [14], in [15], in [16], in assay [17] and in [18] was “inactive” each time. The Potency result in [19] and in assay [20] was “inactive” in each case.
In the case of `Nc1ccc([As](=O)(O)O)cc1`, the Potency entry in assay [1], in assay [2], in assay [3], in assay [4], in assay [5] and in assay [6] was “inactive” throughout. For the same molecule, the Potency entry in assay [7], in assay [8], in [9], in [10], in assay [11] and in assay [12] was “inactive” each time. Further, the Potency result in assay [13], in [14], in assay [15], in [16], in assay [17] and in [18] was “inactive” each time. The Potency result in assay [19] and in [20] was “inactive” in each case.
For `Cc1nn(-c2cc(NS(C)(=O)=O)c(Cl)cc2Cl)c(=O)n1C(F)F`, the Potency result in assay [1], in [2], in assay [3], in assay [4], in assay [5] and in [6] was “inactive” throughout. For the same molecule, the Potency result in [7], in assay [8], in [9], in assay [10], in assay [11] and in assay [12] was “inactive” in each case. Also, the Potency entry in assay [13], in [14], in assay [15], in assay [16], in assay [17] and in assay [18] was “inactive” throughout. Further, the Potency result in assay [19] and in [20] was “inactive” in each case.
Regarding `Cc1ccc(O)c(C)c1`, the Potency entry in assay [1], in assay [2], in assay [3], in assay [4], in assay [5] and in assay [6] was “inactive” in each case. The Potency result in assay [7], in [8], in assay [9], in assay [10], in [11] and in assay [12] was “inactive” throughout. The Potency result in assay [13], in [14], in assay [15], in assay [16], in assay [17] and in assay [18] was “inactive” in each case. Also, the Potency entry in assay [19] and in assay [20] was “inactive” throughout.
With `[CH3][Sn]([Cl])([Cl])[Cl]`, the Potency entry in assay [1], in [2], in assay [3], in assay [4], in assay [5] and in assay [6] was “inactive” each time. Besides, the Potency entry in assay [7], in [8], in [9], in assay [10], in assay [11] and in [12] was “inactive” each time. Besides, the Potency entry in [13], in assay [14], in assay [15], in assay [16], in [17] and in assay [18] was “inactive” in each case. The Potency entry in [19] and in assay [20] was “inactive” throughout.
Consider `CCCCN(CC)c1c([N+](=O)[O-])cc(C(F)(F)F)cc1[N+](=O)[O-]`, for which the Potency result in assay [1], in assay [3], in assay [4], in [5], in [6] and in assay [7] was “inactive” each time. Further, the Potency result in assay [8], in [9], in [10], in [11], in assay [12] and in assay [13] was “inactive” throughout. In addition, the Potency result in assay [14], in [15], in [16], in assay [17], in assay [18] and in assay [19] was “inactive” in each case. The Potency entry in [20] is “inactive”. Further, in assay [2], the Potency was 61.1 µM (active).

These data come from PubChem BioAssay (Tox21).
